# Source: PubChem BioAssay AID686996 (Broad Institute, 2013)
# In all, about 350,000 compounds went through this assay and about 1,900 (0.54%) were called active. Only a selection was taken, and actives are over-represented in it overall. Unmarked numbers belong to inactive results.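 Rule for the calls: active = mean inhibition across replicates at least about 35%, with every replicate also reaching that limit (limit read from the data); inconclusive = only one of the two criteria met; inactive = neither criterion met.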
# Target: Caspase-6 (Homo sapiens) (UniProt P55212)
# Sequence (P55212 24-179 limits assumed): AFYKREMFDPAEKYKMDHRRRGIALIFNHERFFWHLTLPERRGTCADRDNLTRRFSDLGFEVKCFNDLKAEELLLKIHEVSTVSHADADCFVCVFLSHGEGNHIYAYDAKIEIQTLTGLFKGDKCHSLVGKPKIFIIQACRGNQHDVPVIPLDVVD
# Sequence (P55212 194-293 limits assumed): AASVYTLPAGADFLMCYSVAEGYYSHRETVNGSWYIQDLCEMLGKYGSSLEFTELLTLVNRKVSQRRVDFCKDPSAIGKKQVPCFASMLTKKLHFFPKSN
# Test: human caspase-6 inhibitors, primary screen, biochemical, VEID-R110 fluorescence, single point, set 2 (AID 686996);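 note: 0% = median of neutral control wells and 100% = no fluorescence left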
# Settings: purified caspase-6, Z-VEID-R110 cleavage fluorescence; at 12.5 µM; active compounds read high
row,SMILES,inhibition
1,CO[C@H]1CN(C)C(=O)c2ccc(NS(=O)(=O)c3ccccc3)cc2OC[C@H](C)N(Cc2nccs2)C[C@@H]1C,0.023%
2,Cc1cccc(NC(=S)NCc2ccc3[nH]c4c(c3c2)CCCC4)c1,-0.948%
3,CN(C)CC(=O)N[C@H]1CC[C@H](CCNC(=O)Nc2ccc(F)cc2)O[C@H]1CO,2.23%
4,COc1ccc(OC)c(/C=C/C(=O)c2ccc3c(c2)OCO3)c1,2%
5,C[C@@H]1CN([C@H](C)CO)S(=O)(=O)c2ccc(C#C[C@@H](C)O)cc2O[C@H]1CN(C)C(=O)CC1CC1,0.478%
6,Cc1noc(C)c1NC(=O)N(C)C[C@H]1Oc2c(NC(=O)c3nc4ccccc4s3)cccc2C(=O)N([C@@H](C)CO)C[C@@H]1C,-1.84%
7,Cc1ccc(S(=O)(=O)N(C)C[C@H]2Oc3ccc(NC(=O)Nc4cccc5ccccc45)cc3CC(=O)N([C@H](C)CO)C[C@H]2C)cc1,-0.526%
8,C[C@H](CO)N1C[C@H](C)[C@H](CN(C)CC2CCCC2)Oc2ncc(Br)cc2C1=O,0.088%
9,Cc1cc(/C=C2/SC(=O)N(CC(=O)N3CCCC3)C2=O)c(C)n1C,1.51%
10,O=C(Cn1cnc2ccccc21)N/N=C/c1ccco1,1.45%
11,Cc1ccc(-c2cnc3c(c2)C(=O)N([C@H](C)CO)C[C@@H](C)[C@@H](CN(C)C(=O)CN(C)C)O3)cc1,-0.686%
12,O=C(NC1=CC(=O)c2ccccc2C1=O)c1ccccc1,1.17%
13,Cc1cc(C)cc(C(=O)NC2C(=O)N3C(C(=O)O)=C(CSc4nnc(C)s4)CSC23)c1 (stereo not given),9.95%
14,C[C@@H]1CCCCO[C@@H](CN(C)S(=O)(=O)c2ccccc2)[C@@H](C)CN([C@@H](C)CO)C(=O)c2cc(NS(=O)(=O)c3cn(C)cn3)ccc2O1,2.27%
15,COc1ccccc1CCNC(=O)C1CCN(C(=O)/C=C/c2ccccc2)CC1,-1.88%
16,CO[C@H]1CN(C)C(=O)c2cc(NC(=O)Nc3cccc(F)c3)ccc2OC[C@@H](C)N(C)C[C@@H]1C,-5.35%
17,Cc1ccc(S(=O)(=O)N2CCN(C(=O)COC(=O)c3c(C)cc(C)cc3C)CC2)c(C)c1,0.238%
18,N#C[C@H]1[C@@H](c2ccccc2-c2ccccc2F)[C@@H](CO)N1C(=O)C1CCC1,-2.32%
19,Cc1oc2c(c1C(=O)N1CCOCC1)C(=O)c1ccccc1C2=O,62.8% (active)
20,Cc1cc(C)c2nc(-c3ccco3)cc(C(=O)O)c2c1,42.1% (active)
21,C[C@@H]1CN([C@@H](C)CO)S(=O)(=O)c2ccc(C3=CCCCC3)cc2O[C@@H]1CN(C)C(=O)CN(C)C,0.621%
22,Cc1ccc(S(=O)(=O)N2CCN(C(=O)COC(=O)CNC(=O)c3ccc(C(C)(C)C)cc3)CC2)c(C)c1,53.3% (active)
23,O=C(CN1CCN(S(=O)(=O)c2cc(Cl)ccc2Cl)CC1)c1ccc(O)c(O)c1,35.7% (active)
24,COc1ccc(S(=O)(=O)Nc2ccc3c(c2)CC(=O)N([C@@H](C)CO)C[C@@H](C)[C@@H](CN(C)Cc2ccc(C(=O)Nc4ccccc4N)cc2)O3)cc1,-1.35%
25,C#CCN1C(Cc2ccccc2)C(=O)O[C@H](C2CCCCC2)[C@@H]1/C=C/C1CC1 (stereo not given in full),-4.1%

row,SMILES,inhibition
1,COc1ccc(S(=O)(=O)Nc2ccc3cn[nH]c3c2)cc1[N+](=O)[O-],9.88%
2,O=C(Nc1ccc2c(c1)OCCO2)C1CCCC1,35.2% (active)
3,O=C(NCC[C@H]1CC[C@H](NS(=O)(=O)c2cccc(F)c2)[C@H](CO)O1)C1CCCCC1,-1.12%
4,Oc1ccc(/C=N/N(Cc2ccccc2)c2ccccc2)cc1,-0.437%
5,COc1ccc(NS(=O)(=O)c2ccc(F)cc2F)cn1,1.04%
6,NC1=CC(=O)C(=O)c2cccnc21,93.8% (active)
7,COc1ccc(NC(=O)N(C)C[C@H]2OCCCC[C@H](C)Oc3ccc(NS(C)(=O)=O)cc3C(=O)N([C@H](C)CO)C[C@@H]2C)cc1,-0.91%
8,C[C@@H]1CN([C@H](C)CO)C(=O)Cc2cc(NC(=O)CCN3CCOCC3)ccc2O[C@H]1CN(C)C,0.558%
9,O=C1C(Cl)=C(Oc2ccccc2)C(=O)c2ccccc21,4.78%
10,C=C1c2c(Cl)ccc(O)c2C(O)=C2C(=O)[C@]3(O)C(O)=C(C(N)=O)C(=O)[C@@H](N(C)C)[C@@H]3[C@@H](O)C12 (stereo not given in full),73.9% (active)
11,CN(C)C(=O)c1ccc(-c2ccccc2[C@@H]2[C@@H](C#N)N(C(=O)C3CCCC3)[C@H]2CO)cc1,2.13%
12,COc1ccc(-c2cc(=O)oc3cc(OCC(=O)N[C@@H](Cc4c[nH]c5ccccc45)C(=O)O)ccc23)cc1,5.8%
13,CCOc1ccc(C(=O)NCC(=O)N2CCCCCCC2)cc1OCC,-0.226%
14,Cc1cc(C(=O)CCC(=O)NNC(=O)c2ccccc2O)c(C)s1,4.5%
15,CCCNC(=O)[C@@H]1[C@@H](CO)[C@@H]2Cn3c(ccc(-c4ccccc4F)c3=O)[C@H]1N2CC1CC1,0.74%
16,COc1ccccc1C#Cc1ccc([C@@H]2[C@@H](CO)N3CCCCN(S(C)(=O)=O)C[C@@H]23)cc1,-2.85%
17,C[C@H](CO)N1C[C@H](C)[C@H](CN(C)C(=O)C2CCOCC2)Oc2ncc(-c3ccccc3F)cc2C1=O,-2.04%
18,CCCCCC(=O)Nc1ccc(S(=O)(=O)Nc2ccc(Cl)nn2)cc1,9.99%
19,O=C(C1CCCC1)N1CC(=O)N2[C@H](C1)[C@@H](c1ccc(-c3cccnc3)cc1)[C@@H]2CO,-0.455%
20,Cc1nc2ccccc2c(=O)n1-c1ccc(F)c(NC(=O)c2cccs2)c1,-0.817%
21,CNC(=O)c1ccc(CN(C)C(=O)c2cc(C3CC3)nc3c2cnn3C(C)C)cc1,50.4% (active)
22,COc1ccc(Cl)cc1N(CC(=O)N/N=C/c1ccc(OCC(N)=O)cc1)S(C)(=O)=O,49.4% (active)
23,O=C(CCCN1C(=O)/C(=C/c2cccs2)SC1=S)Nc1ccc(O)cc1,0.413%
24,C/C=C/c1ccccc1[C@@H]1[C@@H](CO)N(C(=O)CN2CCOCC2)[C@H]1C#N,-0.139%
25,COc1ccc(S(=O)(=O)Nc2cccc3c2O[C@@H](CN(C)C(=O)Nc2ccccc2)[C@@H](C)CN([C@@H](C)CO)C3=O)cc1,-2.16%

row,SMILES,inhibition
1,O=C(C[C@H]1CC[C@@H](NC(=O)Nc2ccc(F)cc2)[C@@H](CO)O1)NCCN1CCCC1,-1.07%
2,CC(Oc1ccc2c(-c3ccccc3)cc(=O)oc2c1)C(=O)NC(Cc1c[nH]c2ccccc12)C(=O)O (stereo not given),5.42%
3,Cc1ccc(S(=O)(=O)CCC(=O)OCC(=O)NCCc2ccc(S(N)(=O)=O)cc2)cc1,1.6%
4,CC(C)NC(=O)Nc1ccc2c(c1)C(=O)N([C@@H](C)CO)C[C@H](C)[C@H](CN(C)C(=O)NC1CCCCC1)OCCCC[C@@H](C)O2,1.72%
5,O=C(Nc1nc2ccc([N+](=O)[O-])cc2s1)c1ccncc1,65.7% (active)
6,CCC(=O)N1C[C@@H](C)[C@H](OC)CN(C)C(=O)c2cc(NC(=O)NC3CCCC3)ccc2OC[C@H]1C,0.917%
7,CC(C)CN1C(=O)CN(S(C)(=O)=O)CC1(C)C(=O)NCc1ccccc1 (stereo not given),-0.689%
8,Cc1ccc(CNC(=O)C2CCN(S(=O)(=O)c3ccc4nc5c(c(C(=O)O)c4c3)CC(C)CC5)CC2)cc1 (stereo not given),62.6% (active)
9,CCOc1ccc(CCNC(=O)Nc2ccccc2)cc1OCC,-1.26%
10,COc1cc(C(=O)NCC(c2ccco2)N2CCCC2)ccc1OCc1ccccc1 (stereo not given),-1.23%
11,CC(=O)N1[C@@H](CO)[C@@H](c2ccc(C3=CCCC3)cc2)C12CN(C(=O)C1CC1)C2,0.171%
12,COc1ccc(NC(=O)Nc2ccc3c(c2)C(=O)N([C@@H](C)CO)C[C@@H](C)[C@@H](CN(C)S(=O)(=O)c2ccc(C)cc2)OCCCC[C@H](C)O3)cc1,-2.65%
13,CC(C)n1ncc2c(C(=O)Nc3ccc(CC#N)cc3)cc(C3CC3)nc21,-2.38%
14,C=CC1=C(C(=O)O)N2C(=O)[C@@H](NC(=O)/C(=N/OCC(=O)O)c3csc(N)n3)[C@H]2SC1,88.2% (active)
15,C[C@H](O)C#Cc1ccc2c(c1)O[C@H](CN(C)Cc1cccnc1)[C@H](C)CN([C@H](C)CO)S2(=O)=O,-2.82%
16,C[C@@H]1CCCCO[C@@H](CN(C)C(=O)Nc2ccc(C(F)(F)F)cc2)[C@H](C)CN([C@H](C)CO)C(=O)c2cc(NC(=O)c3ccccc3)ccc2O1,-0.72%
17,COc1ccc(CN(C)C[C@H]2OCCCC[C@@H](C)Oc3ccc(NS(C)(=O)=O)cc3C(=O)N([C@@H](C)CO)C[C@H]2C)cc1,-2.66%
18,N#CC1=C(N)Oc2cc(N)ccc2C1c1ccccc1 (stereo not given),37% (active)
19,C[C@H](CO)N1C[C@H](C)[C@H](CN(C)C(=O)NC2CCCCC2)Oc2ccc(NC(=O)CCCN(C)C)cc2CC1=O,1.62%
20,CC(=O)N(C1=C(Cl)C(=O)c2ccccc2C1=O)c1ccc(C(=O)O)cc1,91% (active)
21,C[C@H](CO)N1C[C@H](C)[C@H](CN(C)Cc2ccc(C(F)(F)F)cc2)OCCCC[C@H](C)Oc2ccc(NS(=O)(=O)c3ccc(Cl)cc3)cc2C1=O,0%
22,O=c1ccc2c(-c3ccccc3S(=O)(=O)O)c3ccc(O)c(O)c3oc-2c1O,87.7% (active)
23,C[C@H](O)C#Cc1ccc2c(c1)O[C@@H](CN(C)Cc1cncnc1)[C@H](C)CN([C@H](C)CO)S2(=O)=O,-2.4%
24,O=C(NNC(=O)c1ccccc1O)c1ccccc1O,73.9% (active)
25,C[C@H]1CCCCO[C@H](CN(C)C(=O)Nc2ccccc2)[C@@H](C)CN([C@@H](C)CO)C(=O)c2cc(NC(=O)c3ccncc3)ccc2O1,-0.544%
